This is a sample that favours compounds with a hit; in the whole collection about 21% have one here.
CHX counter: counter-screen for Shiga toxin inhibitors: cycloheximide protein synthesis inhibition; cell reporter, cycloheximide protein synthesis inhibition counterscreen; max response, %; 300,000 tested, 12% active; AID 2314; in the data active = max response mostly above about 13%, no sharp cut-off; inactive = mostly below about 14%; note: read at 38.3 µM for the half of the compounds with a filed dose; 0% is about no effect
SARS PLpro yeast: inhibitors of SARS-CoV papain-like protease in yeast | S. cerevisiae expressing SARS-CoV PLpro, growth rescue | Potency, µM (series often up to 32.9 µM), inactives show at the highest dose activity, positive = growth rescue, actives largely listed as activators | 330,000 tested, 0.19% active; note: potency is the fitted concentration of half-maximal effect; 0% is about no effect; nearly all actives have a fitted effect of over 55% in size
Pf growth 96h: P. falciparum growth inhibition at 96 hours; Potency, µM (titrated, usually from 28.7 µM), inactives show top-dose activity change, negative = inhibition, usual class: inhibitors; 320,000 tested, 6.9% active; P. falciparum luciferase reporter growth, 96 h; AID 504834; active = well fitted inhibition curve with a large enough effect; inconclusive = small, poorly fitted or top-dose-only effect, or another doubt; inactive = no such curve, though single readings can be large or run the other way; note: potency is the fitted concentration of half-maximal effect; % is set by controls: 0 for no effect and ±100 for the full control effect
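Two-generation exposure (96 h) targets delayed-death phenotype. Reporter parasites carrying integrated firefly luciferase, in red cells at 2% hematocrit and 0.05% parasitemia final, kept at 37 C, 5% CO2; luminescence loss indicates inhibition.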
Pf growth 48h: inhibits P. falciparum growth in the first generation, 48 h | P. falciparum luciferase growth in erythrocytes, 48 h | Potency, µM (doses to about 28.7 µM), for the others: top-dose activity change, negative = inhibition, usual class: inhibitors | 310,000 tested, 5.9% active | AID 504832; active = well fitted inhibition curve with a large enough effect; inconclusive = small, poorly fitted or top-dose-only effect, or another doubt; inactive = no such curve, though single readings can be large or run the other way; note: potency is the fitted concentration of half-maximal effect; % is set by controls: 0 for no effect and ±100 for the full control effect
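In quantitative HTS format, infected erythrocytes bearing luciferase-reporter parasites were treated for a single generation at 37 C. Luminescence after adding detection reagent served as the growth measure.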
Shiga toxin inh: inhibitors of Shiga toxin in Vero cells | 290,000 tested, 9.2% active | Vero cells, Shiga toxin protein synthesis inhibition reporter | AID 2315 | inhibition, % at 38.7 µM; in the data active = inhibition mostly above about 28%, no sharp cut-off; inactive = mostly below about 43%; note: 0% is about no effect
NS1 function inh: influenza NS1 inhibition. AID 2326. 270,000 tested, 0.4% active. Potency, µM (doses to about 46.1 µM), for inactives: top-dose activity, positive = more growth; note: potency is the fitted concentration of half-maximal effect; actives are rising curves; nearly all actives have a fitted effect of over 50% in size
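Compounds were scored for reversing the slow growth caused by influenza A NS1 in S. cerevisiae, measured by optical density at 600 nm. Assay medium contained 2% galactose at pH 6.0; NS1-free yeast of the same strain were the positive control.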
Active calls of the source: *; i = inactive; ? = inconclusive; / = no result given. Unless noted, calls come from the whole dose curve.

SMILES	CHX counter	SARS PLpro yeast	Pf growth 96h	Pf growth 48h	Shiga toxin inh	NS1 function inh
O=C(NCc1ccccc1)C(c1ccc(F)cc1)N(Cc1cccs1)C(=O)c1cnccn1 (stereo not drawn)	-1.1	11.5%	-13.3%	-9.6%	-5.6	-4.1%
COc1ccc(/C=N/NC(=O)c2ccn[nH]2)cc1COc1ccc(F)cc1	20.6*	-15.9%	4.8%	?	33.0	-1.1%
COC(=O)NNC(=S)NCc1ccccc1	-2.1	15.5%	25.3%	16.0%	16.1	23.9%
COc1ccccc1N1CCN(C2CC(=O)N(c3cccc(Br)c3)C2=O)CC1 (stereo not drawn)	1.3	-29.4%	6.0%	7.7%	-5.6	-34.9%
COc1ccc(CNc2nc(-c3cccnc3)nn2C(=O)c2cccs2)cc1	28.9*	6.4%	?	18.0%	12.7	0.1%
Cc1nc2ccccc2cc1C(=O)NCc1ccco1	-2.7	11.4%	4.2%	0.6%	-0.4	4.1%
COc1ccc(C)cc1S(=O)(=O)N(C)CC(N)=O	-2.8	-3.0%	10.4µM*	-7.3%	11.4	-0.6%
CC(C)c1nnc(NC(=O)C2CCN(C(=O)Nc3ccc(Cl)cc3)CC2)s1	8.9	0.3%	-1.0%	?	25.5	15.7%
CCC(=O)Nc1ccc(NC(=O)c2cccc3c(Br)cccc23)cc1	2.1	25.7%	6.57µM*	16.2%	-12.1	-3.6%
O=C(CN1C(=O)CCC1=O)Nc1nc(-c2ccc(Cl)s2)cs1	6.9	15.3%	8.5%	35.0%	28.5	2.4%
O=c1ccc(S(=O)(=O)N2CCCC2)cn1Cc1ccc(F)cc1	/	4.4%	-2.2%	17.4%	/	/
COc1ccc(NC(=O)C2CCCN(c3nn4c(=O)cc(C)nc4s3)C2)c(OC)c1 (stereo not drawn)	6.2	-0.7%	?	?	-1.0	-11.3%
CCOC(=O)c1ccc2nc(C)cc(Nc3cccc(C(=O)O)c3)c2c1	-3.6	22.7%	-10.7%	16.0%	-16.0	?
O=C(Cc1ccc(Cl)cc1)NCCS(=O)(=O)N1CCN(c2ccccc2F)CC1	/	-9.4%	?	?	/	/
CC(C)Oc1ccc(C(=O)NCC(=O)N2CCN(S(=O)(=O)/C=C/c3ccccc3)CC2)cc1	/	-5.6%	?	14.7µM*	/	/
COc1cc2ccccc2cc1C(=O)NC(=S)Nc1nnn(C)n1	-2.1	4.0%	?	3.6%	14.1	24.2%
CC(=O)c1ccc(OCc2cc(C(=O)N(C)Cc3nc4c(C)cccc4[nH]3)no2)cc1	6.6	-2.8%	-6.4%	?	18.0	-17.7%
CCN1CCN(Cc2coc3ccc(C)cc3c2=O)CC1	27.2*	1.4%	/	30.0%	38.3*	2.4%
C=CCN(CC(=O)NCC1CCCO1)C(=O)CCC(=O)Nc1cc(C)on1 (stereo not drawn)	-2.7	13.9%	?	26.4%	37.1	-1.0%
Cc1cccc(-n2ncc3c(N(C)Cc4ccccc4)ncnc32)c1	57.1*	-6.1%	99.1%	71.6%	96.9*	-36.0%
CCc1ccccc1N/N=C(/C)c1c(O)cc(C)oc1=O	1.1	-6.7%	357.3%	-24.3%	-6.3	0.3%
COc1ccc(-n2nnc3c(SC(C(C)=O)C(=O)N(C)C)ncnc32)cc1 (stereo not drawn)	-5.3	-0.6%	?	?	-6.0	7.2%
COC(=O)c1ccc(C(=O)OC)c(NC(=O)CSc2cccc[n+]2[O-])c1	5.8	-41.7%	1.17µM*	?	5.1	-281.2%
Cc1ccc(Cl)c(OCC(=O)Nc2cccnc2)c1	58.4*	-0.9%	-1.3%	75.4%	104.6*	-10.9%
CCCCOc1ccc(C(=O)N/C(=C/C=C/c2ccccc2)C(=O)NC)cc1	10.5*	-15.5%	179.7%	36.9%	27.0	8.1%
SMILES	CHX counter	SARS PLpro yeast	Pf growth 96h	Pf growth 48h	Shiga toxin inh	NS1 function inh
Cc1cc(C)c2oc(-c3ccc(C)c(NC(=S)NC(=O)/C=C/c4ccco4)c3)nc2c1	29.2*	?	76.8%	?	44.2*	12.0%
OCCN(Cc1nc(-c2ccc3c(c2)OCO3)no1)Cc1cccs1	17.0	-3.4%	25.5%	47.0%	36.0*	-37.4%
CCC1Oc2ccccc2N(CC(=O)N2CCOCC2)C1=O (stereo not drawn)	-6.4	7.9%	7.7%	4.4%	-2.9	0.4%
Cc1ccc(NC(=S)N2CCC(C(N)=O)(N3CCCCC3)CC2)c(C)c1	-2.0	1.3%	48.1%	6.4%	-13.7	1.1%
CC(=O)c1nn(-c2ccc(Cl)cc2)c(=O)[nH]c1=O	1.3	1.1%	9.6%	17.0%	2.3	-51.9%
Cc1noc(C)c1COC(=O)c1cnc(Cl)c(Cl)c1	4.8	-1.7%	7.6%	-3.4%	-2.7	1.8%
COc1ccccc1C(=O)Nc1nnc(S(=O)(=O)N2CCOCC2)s1	14.0*	2.0%	26.0%	29.2%	15.9	-7.6%
CCOC(=O)c1[nH]c(C)c(C(=O)N2CCN(c3cccc(Cl)c3)CC2)c1C	-1.2	-1.0%	0.0%	10.4µM*	-9.4	-34.7%
Cc1ccccc1NC(=O)NNC(=O)COc1ccc2ccccc2c1	0.9	-0.3%	?	-2.6%	25.6	6.7%
COc1ccc(-n2cc(CNCCCn3ccnc3)c(-c3cccc(F)c3)n2)cc1	1.3	0.0%	-13.4%	1.47µM*	5.4	2.1%
Nc1cc(=O)[nH]c(SCCSc2ccc(F)cc2)n1	-5.4	-1.3%	15.9%	12.7%	22.6	24.3%
CCOC(=O)c1sc2nc(C)c([N+](=O)[O-])c(COC)c2c1N	0.2	0.4%	-8.8%	10.4µM*	6.3	-3.4%
CC(=O)N1c2ccccc2Oc2cc3ccccc3cc21	26.3*	-36.6%	?	1.85µM*	53.0	-43.1%
CC1CC(C)CN(CC(=O)NC(c2ccccc2)c2ccccc2)C1 (stereo not drawn)	-2.1	0.0%	5.3%	11.7µM*	28.7	-1.6%
CCOC(=O)c1c(NCc2ccc3c(c2)OCO3)c2ccccc2[nH]c1=O	19.2*	-5.8%	24.2%	-16.6%	10.2	-9.5%
CCc1ccc2oc(=O)cc(CN(C)Cc3ccccc3)c2c1	-1.4	-4.8%	/	8.28µM*	-14.3	-63.0%
O=C(Nc1cccc([N+](=O)[O-])c1)c1cc(S(=O)(=O)N2CCOCC2)cs1	-1.4	-3.3%	-11.5%	-28.9%	-6.7	3.4%
O=C(Nc1ccccc1)O/N=C/c1ccccc1Cl	54.4*	?	14.9%	/	63.9*	-61.8%
CCOC(=O)NNC(=O)NCCCCCCNC(=O)NNC(=O)OCC	-2.5	0.0%	20.3%	3.0%	-19.6	5.0%
CCOc1cc(N2CCOCC2)c(OCC)cc1NC(=O)c1c(-c2ccccc2Cl)noc1C	14.2	-1.4%	?	5.86µM*	-9.6	/

Screening results from PubChem BioAssay.
